# The sample as a whole holds a higher share of hits than the screen did.
# Pf Dd2 inh = qHTS Primary assay for Inhibitors of Plasmodium falciparum Dd2 growth in vitro | Potency, µM (series often up to 28.9 µM), for inactives: at the top dose activity, negative = inhibition, usual class: inhibitors | actives 4.3% (n = 120,000) | P. falciparum Dd2 growth, SYBR Green, 72 h | AID 1347417, 2020; active = well fitted inhibition curve with a large enough effect;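 also: plate controls were DMSO vehicle for no effect and reference drug for full effect; nearly all actives have a fitted effect of over 65% in size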
#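 Infected erythrocytes (Dd2, 0.3% parasitemia, 2.5% hematocrit final) are added to compound in RPMI-1640/Albumax II medium, grown 72 h at 37C in low oxygen, then lysed with saponin/Triton-X containing SYBR Green and read by fluorescence.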
# Active calls of the source: *; i = inactive; [ ] = another dose, or the depositor's remark. Potency is read from the fitted curve at half-maximal effect.
SMILES,Pf Dd2 inh
Cc1cc(Br)ccc1NC(=O)C1CCN(S(=O)(=O)c2ccc(Br)s2)CC1,-18.4%
CC1CCCN1c1ncnc2c1CN(C1CCCNCC1)C(=O)CN2C (stereo not drawn),5.3%
O=C(N1CCN(c2ncncn2)CC1)N(c1ccccc1)c1ccccc1,-5.8%
Cc1nc2c(c(-c3ccc(O)cc3)n1)CN(Cc1ccccc1)CCC2,4.47µM*
CNC(=O)N1CCC(OC2CCN(Cc3ccccc3)CC2)CC1,-26.5%
C=CCn1ccn2cnc(-c3ccccc3)c2c1=O,i
Cc1cccc(Cn2nc(-c3cccnc3)nc2C2(C(N)=O)CC2)c1,10.8%
O=[S+]1([O-])NCC2(CCN(Cc3ccccc3)C2)Nc2ccccc21 (stereo not drawn),i
COc1cccc(NC(=O)[C@@H]2C[C@@H](c3ccc(F)cc3)N(CCOc3ccccc3)C2)c1,-10.5%[44.1 µM]
CC(=O)N1CCc2sc(C(=O)NCc3cccc(Cl)c3)cc2C1,i
C=CCNC(=O)c1coc(COc2ccc3c(c2)C(c2ccc(C)cc2)N(C(=O)C2CC2)CC3)n1 (stereo not drawn),-14.4%
CCN(CC)C(=O)CCc1c(C)nn(-c2ccccc2C)c1Oc1cccc(F)c1,-9.2%
COCC(=O)N1CC(C(=O)Nc2ccccn2)C2(CCOCC2)C1 (stereo not drawn),15.4%
COc1ccc(CN2C(=O)[C@@H]3C[C@@H](O)CN3C3(CN(Cc4cnc[nH]4)C3)C2=O)cc1,-21.0%[44.1 µM]
CCCn1c(C)cnc1CC1CCCN(S(C)(=O)=O)C1 (stereo not drawn),-4.5%
CNC(=O)[C@@H](c1ccccc1)N1CCC[C@H]1C(=O)NCc1ccncc1,11.6%[44.1 µM]
CCOC(=O)C1=C(C)N=C2SC=C(CC(=O)Nc3cccc(OC)c3)N2C1c1cccc(OC)c1 (stereo not drawn),11.2µM*
Cc1ccc(C(=O)N[C@H]2CO[C@H]3[C@@H]2OC[C@@H]3n2nnnc2Oc2ccccc2)cc1,i
O=C(CCc1conc1-c1cccc(F)c1)NC1CCCCCC1,-12.8%
CN(Cc1ccccc1)C(=O)C(=O)Nc1ccc2nc3n(c(=O)c2c1)CCCCC3,i
CCOC(=O)C1(Cc2ccccc2C)CCCN(C(=O)c2csc(C)n2)C1 (stereo not drawn),-3.1%
C=CCNc1nc(C2CC2)nc2c1CCN(C(=O)c1cscn1)CC2,-19.1%
CC(NC(=O)CN1C(=O)COc2ccc(C(=O)COc3ccc(F)cc3F)cc21)c1ccccc1 (stereo not drawn),i
CCN1CCN(Cc2cn(-c3ccccc3F)nc2-c2cc(C)sc2C)CC1,11.2µM*
COCCCNC(=O)c1ccc2c(c1)n(Cc1cccc(F)c1)c(=O)c1ccnn12,-15.1%
SMILES,Pf Dd2 inh
CO[C@H]1C(=O)N(C2CCN(S(=O)(=O)c3cccs3)CC2)[C@H]1c1ccncc1,7.6%
CCOC(=O)c1ccc(N2C(=O)c3[nH]nc(-c4ccc(OCC)cc4)c3C2c2cccs2)cc1 (stereo not drawn),2.82µM*
CN1C(=O)CCC2(CNC(=O)Nc3ccccc3)CCC=C12 (stereo not drawn),-12.0%
O=C1NCCOCCCN(C(=O)CC2CCCC2)[C@H]2CCCC[C@@H]12,-23.1%
CN1C(=O)CCC2(CNC(=O)c3ccnn3C)CCC=C12 (stereo not drawn),2.1%
CN(Cc1cccnc1)c1nc2c(c(=O)[nH]1)CCN(Cc1ccc(F)cc1Cl)CC2,2.82µM*
CN(CCC(O)c1ccccc1)Cc1cn(-c2ccccc2)nn1 (stereo not drawn),8.91µM*
CC(C)=CCn1c(-c2ccccc2Cl)cn2cc(C(=O)NCCCO)nc2c1=O,7.94µM*
O=C(CCC(=O)N1CC2CCCN2c2ccccc21)NCc1cccc(Cl)c1 (stereo not drawn),11.5%
CC(Oc1ccccc1)C(=O)N1CCC(n2cc(-c3nc(C(C)C)no3)nn2)C1 (stereo not drawn),i
Cc1cc2nc3n(c(=O)c2n1CC(=O)NCc1ccccc1)CCCCC3,i
O=Cc1ccccc1-c1ccccn1,12.0%[44.1 µM]
Cc1nn(Cc2ccccc2)c(C)c1[C@@H]1C=C[C@@H](NS(=O)(=O)c2cccs2)C1,12.6µM*
CC1CCCN(CCCNC(=O)c2cc3c(Cl)nc4ccccc4c3s2)C1 (stereo not drawn),4.47µM*
O=[S+]([O-])(Nc1nncs1)c1ccc2c(c1)OCCN(Cc1ccsc1)C2,-4.1%[44.1 µM]
COc1ccc(-c2ccc3c(c2)C(=O)N2C[C@H](O)C[C@H]2C(=O)N3)cc1,i
C=CCNC(=O)N[C@H]1CCN2C(=O)c3ccc(Cl)cc3NC(=O)[C@@H]2C1,25.9%[44.1 µM]
COCCOc1ccc2c(n1)CCN(C(=O)CC1CCCCC1)C2,-1.0%
CC(C)(C)C(=O)N1CCCC(c2nn(-c3ccccc3)c(=O)[nH]2)C1 (stereo not drawn),i
CCNc1ncc(CN2CCC(N)(C(=O)O)C2)cn1 (stereo not drawn),4.4%
O=C(NC[C@H]1OC[C@@H](NCc2cccs2)[C@@H]1O)c1cccs1,22.4%[44.1 µM]
CCOC(=O)C1=CN(CC(=O)NC(C)c2ccccc2)S(=O)(=O)N=C1C (stereo not drawn),29.5%
Cc1ccc(N2CCN(C(=O)c3cnn(-c4ccc(F)cc4F)c3C3CCN(C(=O)OC(C)(C)C)CC3)CC2)c(C)c1,7.94µM*
O=C1CO[C@H]2CN(Cc3c[nH]c4ccccc34)C[C@H]2N1,-21.0%[44.1 µM]
O=C(NCc1nnc2n1C(C(=O)N1CCOCC1)CC2)c1ccc(Cl)cc1Cl (stereo not drawn),11.3%
SMILES,Pf Dd2 inh
Cn1cc(CN[C@H]2[C@H](O)[C@H](O)C[C@@H]2c2ccc(N3CCOCC3)nc2)cn1,33.7%[44.1 µM]
CCCCCCSc1nnc2c(n1)OC(C)Nc1ccc(Br)cc1-2 (stereo not drawn),3.6%
COc1cc2c(cc1OC)C(COc1cccc(C(F)(F)F)c1)N(C(=O)c1ccc(S(=O)(=O)N3CCCC3)cc1)CC2 (stereo not drawn),7.94µM*
COc1cccc(NC(=O)N[C@H]2[C@H](O)[C@@H](N3CCC(Cc4ccccc4)CC3)[C@@H]3OC[C@H]2O3)c1,-14.6%
Cc1cnc(-c2cccnc2)n1C1CCCN(CC2CCCCC2)C1 (stereo not drawn),11.2µM*
Cc1nc(CC2CCN(c3nccc(-c4cccnc4)n3)CC2)no1,-11.5%
Cc1ccc(S(=O)(=O)N(CC(=O)NCCSc2ccc(Cl)cc2)c2cccc(Cl)c2)cc1,i
CCc1ccc(NC(=O)Cn2c(C)ccc(NS(=O)(=O)c3ccccc3)c2=O)cc1,-5.8%
Cc1nn(-c2cccc(Br)c2)c(C)c1[C@@H]1C=C[C@@H](NS(C)(=O)=O)C1,-3.0%[44.1 µM]
COc1cc(SC)ccc1C(=O)N[C@H]1C[C@@](O)(C(=O)NCCC(N)=O)C[C@@H](O)[C@@H]1O,-3.6%
O=C(c1cccnc1)N1CCCC(c2noc(COc3ccccc3F)n2)C1 (stereo not drawn),12.1%
CN1CCCN(C(=O)COc2ccc(Cl)cc2)c2ccccc21,-23.7%
CS(=O)(=O)N1CCC(OC2CCN(C(=O)NC3CCCC3)CC2)CC1,-7.5%
Cc1cnn(C2(C(=O)O)CCN(C(=O)c3cc(C)nc(C)n3)CC2)c1,-12.5%
CC(C)(C)C1CCc2c(sc(NC(=O)c3cccc(Cl)c3)c2C(N)=O)C1 (stereo not drawn),11.4%
O=C(C[C@@H]1CCNC[C@@H]1Cc1cc(-c2ccc(F)cc2)on1)NCc1ccc(F)cc1,i
COc1ccccc1C(=O)Nc1ccc(-c2nc3cc(C)cc(C)c3o2)cc1,3.3%
COc1ccc(-c2ccc3nnc(CNC(=O)Cc4cccc(OC)c4)n3n2)cc1,i
CCN1CCN(Cc2c(O)ccc3c(=O)c(Oc4ccccc4Cl)c(C(F)(F)F)oc23)CC1,0.251µM*

# Source: PubChem BioAssay (National Center for Advancing Translational Sciences (NCATS))
